Rows were chosen to be rich in hits. Some 2.7% of all compounds tested hit in one or more screens of this group.
A549 tox-1: Nrf2 qHTS screen for inhibitors: counterscreen for cytotoxicity; A549 ARE-Fluc cells, CellTiter-Fluor viability, 18-24 h; Potency, µM (series often up to 46 µM), without a hit: at the highest dose activity change, negative = cytotoxicity, actives largely listed as inhibitors; 390,000 compounds, 0.16% hits; also: potency is read from the fitted curve at half-maximal effect; % is scaled to controls: 0 for no effect and ±100 for the full control effect
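Cytotoxicity counterscreen: CellTiter-Fluor fluorescence was measured in A549 ARE_Fluc cells after 18-24 h of compound exposure in a concentration series. The subsequent BugLite luminescent read reports ARE-luciferase activity.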
Nrf2 activator: qHTS of Nrf2 Activators; AREc32 ARE-luciferase reporter (MCF7-derived line), luminescence, 24 h; Potency, µM (top dose mostly 46.1 µM), for the others: top-dose activation, hits mostly activators; 410,000 compounds, 0.31% hits; also: potency is read from the fitted curve at half-maximal effect; % of control where 0% means no effect; nearly all actives have a fitted effect of over 65% in size
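Steps: seed AREc32_Fluc cells (1000/well, 5% FBS OPTI-MEM); incubate overnight at 37 deg C; add 23 nL compound; incubate 24 hr; add Steady-Glo; hold 30 min RT; read luminescence.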
IDH1 R132H inh: qHTS for Inhibitors of mutant isocitrate dehydrogenase 1 (IDH1): qHTS; IDH1-R132H enzyme, NADPH consumption, diaphorase/resazurin fluorescence; 390,000 compounds, 0.093% hits; Potency, µM (titrated, usually from 76.6 µM), for the others: at the highest dose activity change, negative = inhibition, actives largely listed as inhibitors; Isocitrate dehydrogenase [NADP] cytoplasmic (Homo sapiens), O75874; AID 602179, 2012; also: potency is read from the fitted curve at half-maximal effect; % is scaled to controls: 0 for no effect and ±100 for the full control effect; nearly all actives have a fitted effect of over 65% in size
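IDH1-R132H (0.5 ug/mL) preincubated 30 min with compound, then NADPH (0.016 mM) and alpha-KG (2 mM) added; 80 min at RT, pH 7.5. Remaining NADPH coupled via diaphorase/resazurin to fluorescence (540/590 nm); concentration-response curves normalized to no-enzyme control.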
Nrf2 inh: Nrf2 qHTS screen for inhibitors; 360,000 compounds, 2.1% hits; A549 ARE-Fluc reporter, luciferase luminescence, 18-24 h; Potency, µM (series often up to 46 µM), without a hit: at the top dose activity change, negative = inhibition, actives largely listed as inhibitors; also: potency is read from the fitted curve at half-maximal effect; % is scaled to controls: 0 for no effect and ±100 for the full control effect; nearly all actives have a fitted effect of over 60% in size
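Two sequential reads on A549 ARE_Fluc cells exposed to compound for 18-24 h: a CellTiter-Fluor fluorescence read for viability, then a luciferase luminescence read for Nrf2/ARE activity.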
ALOX12 inh: Primary qHTS assay for inhibitors of human arachidonate 12S-lipoxygenase (ALOX12): Round 2; Polyunsaturated fatty acid lipoxygenase ALOX12 (Homo sapiens), P18054; purified 12hLO, xylenol orange hydroperoxide absorbance; Potency, µM (top dose mostly 108 µM), for the others: at the top dose activity change, negative = inhibition, hits mostly inhibitors; 580,000 compounds, 1.1% hits; AID 1671190, 2021; also: potency is read from the fitted curve at half-maximal effect; % is scaled to controls: 0 for no effect and ±100 for the full control effect
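Hydroperoxide product was detected by ferrous iron/xylenol orange as the 573 to 405 nm absorbance ratio. Arachidonic acid at 40 uM (final) was turned over for 30 min at room temperature by 150 nM human 12hLO, pH 7.0 Hepes buffer, after 15 min compound preincubation.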
LDHA inh: qHTS assay for inhibitors of human lactate dehydrogenase | L-lactate dehydrogenase A chain (Homo sapiens), P00338 | purified LDHA, NADH/diaphorase-resazurin fluorescence; stronger effect = lower value | activity change, % (values are at about 110 or 230 µM) | 480,000 compounds, 0.15% hits | AID 1347041, 2019; in the data active = activity change below about -30%; inconclusive = mostly about -25% to -30%;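 also: plate controls were DMSO wells for no effect and wells without enzyme for full effect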
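Enzyme activity of human lactate dehydrogenase 5 (2 nM; 0.06 mM NADH, 0.2 mM pyruvate, 5 min, RT) is measured via a resazurin/diaphorase fluorescence readout of residual NADH.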
FLuc counter 3: Nrf2 qHTS screen for inhibitors: Purified Fluc Biochemical Counterscreen for Hit Validation; shares compounds with Nrf2 inh; purified firefly luciferase, luminescence inhibition; Potency, µM (highest dose often 57.5 µM), without a hit: at the highest dose activity change, negative = inhibition, hits mostly inhibitors; 1,400 compounds, 4% hits; AID 720522, 2013; also: potency is read from the fitted curve at half-maximal effect; % is scaled to controls: 0 for no effect and ±100 for the full control effect; nearly all actives have a fitted effect of over 65% in size
Target sequence (P08659 whole entry, looked up): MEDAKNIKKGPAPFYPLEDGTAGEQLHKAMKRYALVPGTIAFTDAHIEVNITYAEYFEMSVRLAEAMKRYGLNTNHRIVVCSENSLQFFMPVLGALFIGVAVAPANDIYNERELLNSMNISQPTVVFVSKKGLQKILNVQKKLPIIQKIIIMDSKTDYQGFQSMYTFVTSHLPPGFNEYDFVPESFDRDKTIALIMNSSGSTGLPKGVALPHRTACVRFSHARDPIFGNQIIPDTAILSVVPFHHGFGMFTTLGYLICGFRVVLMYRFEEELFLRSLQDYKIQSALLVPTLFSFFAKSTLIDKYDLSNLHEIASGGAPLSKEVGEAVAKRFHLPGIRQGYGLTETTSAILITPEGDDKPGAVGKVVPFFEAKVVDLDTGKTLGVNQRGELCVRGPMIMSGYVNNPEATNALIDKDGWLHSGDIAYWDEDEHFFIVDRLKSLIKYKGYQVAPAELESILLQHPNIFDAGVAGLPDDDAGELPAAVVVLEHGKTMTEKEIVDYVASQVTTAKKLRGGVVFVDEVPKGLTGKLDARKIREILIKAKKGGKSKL
A549 tox-2: Nrf2 qHTS screen for inhibitors: A549 ARE-Fluc Cytotoxicity Counterscreen for Hit Validation | 1,400 compounds, 2% hits | shares compounds with Nrf2 inh | AID 720523, 2013 | Potency, µM (highest dose often 46.1 µM), without a hit: at the highest dose activity change, negative = cytotoxicity, most hits filed as inhibitors | A549 ARE-Fluc cells, cytotoxicity counterscreen;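 also: potency is read from the fitted curve at half-maximal effect; cells exposed to compounds for 18 to 24 hours; % is scaled to controls: 0 for no effect and ±100 for the full control effect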
Nrf2 ARE inh: Nrf2 qHTS screen for inhibitors: Nrf2 A549 ARE-Fluc Confirmation Assay for Hit Validation | 1,400 compounds, 74% hits | shares compounds with Nrf2 inh | A549 ARE-firefly luciferase reporter, luminescence | Potency, µM (series often up to 46.1 µM), inactives show top-dose activity change, negative = inhibition, usual class: inhibitors; also: potency is read from the fitted curve at half-maximal effect; % is scaled to controls: 0 for no effect and ±100 for the full control effect; nearly all actives have a fitted effect of over 65% in size
Active calls of the source: *; ? = inconclusive; . = no result given; [ ] = dose if it differs, or a comment. Unless noted, calls follow the shape of the dose curve; as a rule, active = well fitted curve in the direction sought with a large enough effect; inconclusive = small, poorly fitted or top-dose-only effect, or another doubt; inactive = no such curve, though single readings can be large; an effect the other way counts as inactive or inconclusive.

SMILES	A549 tox-1	Nrf2 activator	IDH1 R132H inh	Nrf2 inh	ALOX12 inh	LDHA inh	FLuc counter 3	A549 tox-2	Nrf2 ARE inh
O=C(Nc1ccc(N2CCCCC2)cc1)c1ccc([N+](=O)[O-])o1	?	?	16.5%	?	-18.8%	1.3	.	.	.
Cc1n[nH]c(=O)c2c(NC(=O)CSc3ccc(F)cc3)oc(C)c12	-4.3%	0.3%	4.2%	-11.1%	?	2.6	.	.	.
Fc1ccc(-c2nnc(CCl)o2)cc1	.	.	.	.	?	-6.0	.	.	.
Cc1cc(C2=NNC(=NC3CC3)SC2)c(C)n1-c1ccccc1F	-3.8%	-2.6%	?	0.92µM*	?	0.2	2.7%	-9.7%	.
O=S(=O)(c1ccc(F)cc1)N1CCN(Cc2cccc3cccnc23)CC1	.	.	.	.	?	-9.8	.	.	.
Cc1ccc(NS(=O)(=O)c2ccc(C(=O)NC3CCN(Cc4ccccc4)CC3)cc2)cc1	?	4.6%	1.1%	5.8µM*	?	-5.3	2.1%	-23.8%	7.31µM*
O=C(/C=C/c1cccc(C(F)(F)F)c1)N1CCN(C(=O)C2CC2)CC1	.	.	.	.	30.8%	-12.0	.	.	.
Cc1cc(NC(=O)CSc2nc3c(sc4ccccc43)c(=O)n2CCCN2CCOCC2)n[nH]1	?	-0.7%	-2.2%	7.31µM*	-5.1%	-7.9	2.1%	?	10.3µM*
CCOC(=O)CCNC(=O)c1ccccc1Cl	.	.	.	.	4.6%	-8.7	.	.	.
Cc1cc(/C=C(\C#N)C(=O)Nc2ccc(Cl)cc2)c(C)n1-c1ccc(N2CCOCC2)c([N+](=O)[O-])c1	-22.6%	-0.9%	-1.4%	5.17µM*	?	-7.8	1.9%	-10.2%	4.61µM*
NC(=O)c1cccc(-c2cnc(N)c(C(=O)c3cccnc3)n2)c1	?	-2.0%	-7.4%	?	.	-9.9	.	.	.
O=C(Nc1ncc(Cc2cccc(C(F)(F)F)c2)s1)c1ccc(-c2cccc([N+](=O)[O-])c2)o1	-26.5%	0.3%	6.2%	2.59µM*	-10.8%	-1.8	-2.2%	-1.1%	5.17µM*
CCCCN(C)CCC(=O)Nc1ccc(F)cc1	.	.	.	.	-28.6%	-6.7	.	.	.
CN(Cc1cnc2nc(N)nc(N)c2n1)c1ccc(C(=O)NC(CCC(=O)O)C(=O)O)cc1 (centres undefined)	-8.8%	0.0%	5.0%	0.291µM*	?	13.3	-16.9%	-8.9%	1.46µM*
Cc1n[nH]c(=O)nc1SCC(=O)Nc1ccc(C(=O)OC(C)C)cc1	.	.	.	.	-5.0%	-3.5	.	.	.
CC(=O)Nc1ccc(NC(=O)c2c(-c3ccccc3)noc2C)cn1	-0.7%	2.2%	-14.3%	7.31µM*	-0.7%	-2.9	3.5%	-8.0%	9.2µM*
COc1ccc2c3c(n(C)c2c1)[C@H](CO)N(C(=O)Cc1ccccc1)CC31CCN(C(=O)Cc2ccccc2)CC1	.	.	.	.	-16.9%	.	.	.	.
CCN(CC)c1ccc(/C=N/S(=O)(=O)c2cccs2)cc1	.	.	.	.	?	6.0	.	.	.
CC1Sc2ccc(S(=O)(=O)N3CCN(c4ccccc4)CC3)cc2NC1=O (centres undefined)	-5.3%	0.7%	-9.4%	7.31µM*	-12.8%	-6.1	-0.9%	-4.8%	?
Cc1cc(CN(C)C(=O)c2cc(COc3ccc4ncccc4c3)on2)on1	-17.0%	1.7%	-2.8%	4.61µM*	-10.7%	-1.0	-25.0%	-2.7%	5.17µM*
O=C(O)C1CC(=O)N(c2ccc(S(=O)(=O)Nc3ccc(F)c(F)c3)cc2)C1 (centres undefined)	.	.	.	.	?	0.7	.	.	.
Cn1cc(/C=C/c2cc[n+](C)cc2)c2cc(F)ccc21	?	8.0%	4.7%	1.64µM*	.	6.8	1.3%	-26.3%	1.64µM*
O=c1c2c(nc3c(-c4ccc(Cl)cc4)c[nH]n13)CCCC2	-11.9%	-1.1%	6.9%	7.94µM*	53.4%	-1.7	-15.9%	-16.2%	6.51µM*
CCCCCC[N+](C)(C)CCCCCCCCCC[N+](C)(C)CCCCCC	.	.	.	.	?	-11.4	.	.	.
Cc1ccc(NC(=O)CSC2=C(C#N)C(c3ccco3)CC(=O)N2)cc1 (centres undefined)	-6.1%	3.0%	-0.8%	-22.2%	?	-6.5	.	.	.
SMILES	A549 tox-1	Nrf2 activator	IDH1 R132H inh	Nrf2 inh	ALOX12 inh	LDHA inh	FLuc counter 3	A549 tox-2	Nrf2 ARE inh
Cc1ccccc1/C=C/c1cccc[n+]1C	-28.8%	0.2%	-3.0%	1.84µM*	?	-16.8	2.4%	-28.3%	4.11µM*
O=C(Nc1ccc(S(=O)(=O)N2CCCCC2)cc1)c1ccc(CN2CCOCC2)cc1	-4.0%	-0.7%	6.5%	4.61µM*	.	1.2	-0.9%	1.6%	7.31µM*
CCc1nc(N)nc(N)c1-c1ccc(N(C)Cc2ccccc2)c([N+](=O)[O-])c1	-12.7%	0.2%	4.6%	1.3µM*	?	-1.6	-2.1%	-14.8%	1.16µM*
Cc1ccc(S(=O)(=O)c2cccc(S(=O)(=O)N3CCCC3)c2)cc1S(=O)(=O)N1CCCC1	-25.9%	0.0%	-3.0%	8.2µM*	-5.8%	-13.1	-0.1%	-10.9%	20.6µM*
CCN(CC)c1ccc(Nc2nc(N3CCOCC3)c3ccccc3n2)cc1	?	3.4%	8.1%	6.51µM*	?	12.6	?	-10.8%	11.6µM*
CC(C)Oc1cccc(C(=O)C2CCCN(Cc3cnc(N4CCOCC4)s3)C2)c1 (centres undefined)	-18.4%	4.2%	-1.1%	9.2µM*	-10.9%	-3.8	1.5%	-10.4%	.
CCN(CC)C(=O)CSc1nc2cc(S(=O)(=O)N(C)C)ccc2o1	.	.	.	.	-38.5%	-1.9	.	.	.

Assay outcomes: PubChem BioAssay, National Center for Advancing Translational Sciences (NCATS)
